Test [1] deals with DLD1. Put plainly: cell viability (CellTiter-Glo) relative to plate median (fraction of plate median); higher = more viable cells. Particulars: 5 µM; treatment time 24 h; reporter: 7TFP. The method, boiled down: (§1)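 Colorectal cancer cell lines stably transduced with lentiviral TCF/Wnt firefly luciferase reporters (7TFP or TCF4/Wnt) were seeded in 384-well plates. 24 h later they received library compounds at a final 5 µM for 24 h. Parallel plates were read for firefly luciferase or CellTiterGlo luminescence on a Tecan F500 reader. Each well's signal was normalised to the plate median (webcellHTS2, additive, no log transformation), and the mean of two independent replicates is reported.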
In general terms: ATP-based viability assays read luminescence as a measure of living cells.

In test [2] the test system is HCT116. The test is described as above. To be noted: 5 µM; treatment time 24 h; reporter: TCF4/Wnt. The essentials:
as §1

For test [3], the system named is SW480. Described as above. To be noted: 5 µM; treatment time 24 h; reporter: 7TFP. The essentials:
as §1

For test [4], the system named is DLD1. Put plainly: TCF/Wnt firefly luciferase reporter signal relative to plate median (fraction of plate median); higher = higher Wnt reporter signal. To be noted: 5 µM; treatment time 24 h; reporter: 7TFP. The method, boiled down: as §1
Background: A reporter such as luciferase makes a cellular process visible.

For test [5], the system named is SW480. The description is as above. Particulars: 5 µM; treatment time 24 h; reporter: 7TFP. The method, boiled down: as §1

± gives the standard deviation of the averaged measurements.

For `CC1=C(/C=C/C(C)=C/C=C/C(C)=C/C=C/C=C(C)/C=C/C=C(C)/C=C/C2=C(C)C(=O)CCC2(C)C)C(C)(C)CCC1=O` [CANTHAXANTHIN (euglenanone)], the cell viability came to 1 ± 0.021 in test [1], 0.899 ± 0.067 in test [2] and 1.06 in test [3]. Besides, the “TCF/Wnt firefly luciferase reporter signal” value in test [4] amounted to 1.115 ± 0.0071; in test [5], 1.17 ± 0.014.
As to `O=c1cc(-c2ccc(O)c(O)c2)oc2cc(O[C@@H]3O[C@H](CO)[C@@H](O)[C@H](O)[C@H]3O)cc(O)c12` [Luteolin-7-O-glucoside (102)], the values for the cell viability in test [1], in test [2] and in test [3] were 0.908 ± 0.058, 0.957 ± 0.041 and 0.95 ± 0.0028, respectively. For the same compound, the “TCF/Wnt firefly luciferase reporter signal” value came out at 0.861 ± 0.052 in test [4] and 1.03 ± 0.072 in test [5].
In the case of `CCCCC(=O)O[C@H]1CC[C@H]2[C@@H]3CCc4cc(O)ccc4[C@H]3CC[C@]12C`, the cell viability in test [1] came to 1.07 ± 0.042; in test [2], 1.01 ± 0.052; in test [3], 1 ± 0.036. The entries for the “TCF/Wnt firefly luciferase reporter signal” value in test [4] and in test [5] were 0.956 ± 0.25 and 1.04 ± 0.11, respectively.
The matching figures for `COc1cc(C)c(C(=O)O)c(O)c1`: 1.05 ± 0.014, 1.11 ± 0.14, 1 ± 0.037, 0.924 ± 0.0085 and 0.986 ± 0.02.
As for `CC(C(=O)O)[C@H]1CCC2C3CC=C4C[C@@H](O)CC[C@]4(C)C3CC[C@@]21C` (stereo partly drawn) [3beta-HYDROXY-23,24-BISNORCHOL-5-ENIC ACID], the figures for the cell viability in test [1], in test [2] and in test [3] were 1.09 ± 0.057, 1.05 ± 0.071 and 0.999 ± 0.016, respectively. Moreover, the entries for the “TCF/Wnt firefly luciferase reporter signal” value in test [4] and in test [5] were 1.01 ± 0.021 and 1.09 ± 0.028, respectively.
With `NC(=O)NCCC[C@H](N)C(=O)O`, the cell viability in test [1] amounted to 1 ± 0.12; in test [2], 1 ± 0.051; in test [3] it was 1.015 ± 0.0071. In addition, the results for the “TCF/Wnt firefly luciferase reporter signal” value in test [4] and in test [5] were 0.944 ± 0.043 and 0.864 ± 0.083, respectively.
Regarding `O=c1cc(-c2ccccc2)oc2c(O)c(O)ccc12`, the cell viability in test [1] turned out to be 1.11 ± 0.11; in test [2], 0.969 ± 0.039; in test [3], 0.98 ± 0.015. For the same compound, the “TCF/Wnt firefly luciferase reporter signal” value came out at 1.13 ± 0.071 in test [4] and 1.11 ± 0.057 in test [5].
Taken in the same sequence, the figures for `COc1cc(-c2oc3cc(O)ccc3c(=O)c2O)ccc1O` were 1.03 ± 0.014, 1.12 ± 0.078, 1.055 ± 0.0071, 1 ± 0.098 and 1.07 ± 0.035.
Turning to `CC(=O)O[C@H]1C[C@@H](OC(C)=O)C(C)(C)C2C[C@@H](O)[C@]3(C)C(CC[C@@]4(C)[C@H](c5ccoc5)OC(=O)[C@H]5O[C@]543)[C@]21C` (stereo not given in full), the results for the cell viability in test [1], in test [2] and in test [3] were 1.04 ± 0.042, 1.06 ± 0.014 and 1.01 ± 0.073, respectively. Besides, the “TCF/Wnt firefly luciferase reporter signal” value in test [4] is 0.977 ± 0.033; in test [5] it was 1.02 ± 0.061.
On to `CC1=C(/C=C/C(C)=C/C=C/C(C)=C/C(=O)O)C(C)(C)CCC1`, for which the results for the cell viability in test [1], in test [2] and in test [3] were 0.9525 ± 0.0078, 0.973 ± 0.067 and 0.994 ± 0.052, respectively. The “TCF/Wnt firefly luciferase reporter signal” value in test [4] turned out to be 0.912 ± 0.037; in test [5], 0.889 ± 0.018.
The matching figures for `O=C(O)c1ccc(S(=O)(=O)N(Cl)Cl)cc1`: 0.936 ± 0.027, 1 ± 0.028, 0.8755 ± 0.0078, 0.937 ± 0.052 and 0.876 ± 0.03.
Regarding `O=c1cc(-c2ccc(O)cc2)oc2cc(O)cc(O)c12`, the cell viability in test [1] came to 0.982 ± 0.026; in test [2] it was 1.07 ± 0.028; in test [3], 1.02 ± 0.014. The “TCF/Wnt firefly luciferase reporter signal” value is 1.105 ± 0.0071 in test [4] and 1.03 ± 0.05 in test [5].
For `C=CC[S+]([O-])C[C@H](N)C(=O)O` (stereo not given in full), the cell viability in test [1] was determined as 0.984 ± 0.018; in test [2], 0.903 ± 0.079; in test [3], 0.96 ± 0.016. Besides, the “TCF/Wnt firefly luciferase reporter signal” value in test [4] came to 0.986 ± 0.091; in test [5], 1.05 ± 0.042.
With `CC(C)(C)NCC(O)c1cc(O)cc(O)c1` (stereo not given), the cell viability in test [1] came to 1.045 ± 0.0071; in test [2] it was 1.02 ± 0.061; in test [3] it was 1.09 ± 0.028. The “TCF/Wnt firefly luciferase reporter signal” value in test [4] worked out at 0.999 ± 0.03; in test [5] it was 1.03 ± 0.13.
Regarding `CC(C)CC1NC(=O)C2CCCN2C1=O` (single isomer, unassigned; isomere) [Cyclo(leucylprolyl) (Isomere)], the cell viability in test [1] was determined as 0.919 ± 0.068; in test [2], 0.94 ± 0.016; in test [3] it was 1.02 ± 0.054. Further, the figures for the “TCF/Wnt firefly luciferase reporter signal” value in test [4] and in test [5] were 0.69 ± 0.27 and 1.12 ± 0.064, respectively.
As for `c1ccc([C@H]2CN3CCSC3=N2)cc1`, the figures for the cell viability in test [1], in test [2] and in test [3] were 1.01, 0.943 ± 0.11 and 1.02 ± 0.048, respectively. Also, the entries for the “TCF/Wnt firefly luciferase reporter signal” value in test [4] and in test [5] were 0.943 ± 0.043 and 0.947 ± 0.066, respectively.
Consider `CC1(C)S[C@@H]2[C@H](NC(=O)C(C(=O)O)c3ccccc3)C(=O)N2[C@H]1C(=O)O` (stereo not given in full), for which the values for the cell viability in test [1], in test [2] and in test [3] were 0.912 ± 0.073, 0.9345 ± 0.0064 and 0.9405 ± 0.005, respectively. The “TCF/Wnt firefly luciferase reporter signal” value worked out at 0.999 ± 0.13 in test [4] and 1.05 ± 0.021 in test [5].
The matching figures for `CC(C)(S)[C@@H](N)C(=O)O`: 0.991 ± 0.027, 0.956 ± 0.13, 0.9765 ± 0.0092, 1.09 ± 0.014 and 1.16 ± 0.11.
For `C[C@H]1CC2C3CCC4=CC(=O)C=C[C@]4(C)[C@@]3(F)[C@@H](O)C[C@]2(C)[C@@]1(O)C(=O)COP(=O)(O)O` (stereo not given in full), the values for the cell viability in test [1], in test [2] and in test [3] were 0.93 ± 0.063, 0.942 ± 0.028 and 0.952 ± 0.029, respectively. In addition, the “TCF/Wnt firefly luciferase reporter signal” value in test [4] was 1.03 ± 0.09; in test [5] it was 1.06 ± 0.028.
The matching figures for `Cn1c([N+](=O)[O-])cnc1COC(N)=O`: 0.999 ± 0.072, 1.07 ± 0.071, 1.03 ± 0.014, 1.05 ± 0.028 and 0.996 ± 0.12.
For the compound `COc1cc2c(cc1OC)C(=O)C(CC1CCN(Cc3ccccc3)CC1)C2` (stereo not given), the cell viability in test [1] came out at 1.05 ± 0.014; in test [2], 1.06 ± 0.042; in test [3], 1.06. For the same compound, the entries for the “TCF/Wnt firefly luciferase reporter signal” value in test [4] and in test [5] were 1.12 ± 0.14 and 1.06 ± 0.05, respectively.
As to `C=CCNC1=C2C[C@@H](C)C[C@H](OC)[C@H](O)[C@@H](C)/C=C(\C)[C@H](OC(N)=O)[C@@H](OC)/C=C\C=C(/C)C(=O)NC(=CC1=O)C2=O`, the cell viability in test [1] is 1.07 ± 0.014; in test [2], 0.623 ± 0.023; in test [3], 0.972 ± 0.04. The “TCF/Wnt firefly luciferase reporter signal” value in test [4] came to 0.878 ± 0.15; in test [5], 0.731 ± 0.029.
With `C/C=C1\[C@H]2C=C(C)C[C@]1(N)c1ccc(=O)[nH]c1C2`, the cell viability in test [1] came to 0.965 ± 0.064; in test [2], 0.952 ± 0.016; in test [3], 1.02 ± 0.014. Further, the “TCF/Wnt firefly luciferase reporter signal” value was 1.1 ± 0.17 in test [4] and 1 ± 0.16 in test [5].
Take `CCC(O)CC1CCC(C(C)C(=O)OC(C)CC2CCC(C(C)C(=O)O)O2)O1` (stereo not given) [Bonactin]: the cell viability in test [1] is 0.944 ± 0.027; in test [2] it was 0.941 ± 0.11; in test [3], 0.974 ± 0.0014. The “TCF/Wnt firefly luciferase reporter signal” value in test [4] was determined as 0.962 ± 0.054; in test [5] it was 0.87 ± 0.12.
`Oc1ccc([C@H]2Oc3cc(O)cc(O)c3C[C@H]2O)cc1`: the cell viability in test [1] was determined as 1.045 ± 0.0071; in test [2] it was 1.01 ± 0.14; in test [3], 0.974 ± 0.021. Moreover, the “TCF/Wnt firefly luciferase reporter signal” value in test [4] amounted to 1.01 ± 0.12; in test [5], 1.01 ± 0.07.
Regarding `Nc1c2c(nc3ccccc13)CCCC2`, the cell viability in test [1] was found to be 1.04; in test [2] it was 0.997 ± 0.018; in test [3], 0.946 ± 0.014. The “TCF/Wnt firefly luciferase reporter signal” value worked out at 0.999 ± 0.016 in test [4] and 0.943 ± 0.015 in test [5].

For the origin of these results see the supplement of paper PMC6522484.
